# “And” between values parts separate entries of the source, which are not always exact repeats. Identical values can stand only once. Potency and affinity values are given separately.
# What was measured:
# [1] = system: Klebsiella pneumoniae; conditions: Concentration 32 ug.mL-1, ASSAY_TEST Inhibition of Bacterial Growth, detection method Absorption (OD600), MEDIA CAMHB, plate type 384well, NBS, CORNING #3640, time 18 hr
# [2] = system: Candida albicans; conditions: 32 ug/mL
# [3] = system: Cryptococcus neoformans; conditions: Concentration 32 ug.mL-1, ASSAY_TEST Inhibition of Fungal Growth, detection method Resazurin, Absorption (OD600-OD570), plate type 384well, NBS, CORNING #3640
SMILES,Inhibition ([1]; 32 ug/mL),Inhibition [2],Inhibition ([3]; 32 ug/mL),Inhibition [1],Inhibition [3]
Cc1ccc(S(=O)(=O)N2CC(C)C(=O)N2S(=O)(=O)c2ccc(C)cc2)cc1 (configuration not stated),2.85% and 1.74%,7.75% and 4.44%,-9.56% and 1.92%,,
CCCCCCCC1CN(S(=O)(=O)c2ccc(C)cc2)N(C(=O)OC(C)(C)C)C1=O (configuration not stated),,1.48%,,0.4%,-13.28%
CC(C)(C)OC(=O)N1C(O)C(Cc2ccccc2)CN1S(=O)(=O)c1ccc([N+](=O)[O-])cc1 (configuration not stated),9.89% and 6.63% and 13.09%,,-4.16% and -1.5% and -1.29%,,
CC1CN(S(=O)(=O)c2ccc([N+](=O)[O-])cc2)N(C(=O)OC(C)(C)C)C1O (configuration not stated),,0.59%,,-4.4%,-8.44%
CC1CN(S(=O)(=O)c2ccc([N+](=O)[O-])cc2)N(C(=O)OC(C)(C)C)C1=O (configuration not stated),7.28% and 7.49% and 8.98%,,-7.3% and -1.18% and -10.38%,,
O=C(OCc1ccccc1)N1OC(O)C2CCCCC21 (configuration not stated),,6.56%,,8.05%,-9.13%
CCCCCCCC1CN(S(=O)(=O)c2ccc(C)cc2)N(C(=O)OC(C)(C)C)C1O (configuration not stated),,2.88%,,-2.15%,-7.05%
CC(C)(C)OC(=O)N1C(=O)C(Cc2ccccc2)CN1S(=O)(=O)c1ccc([N+](=O)[O-])cc1 (configuration not stated),6.28% and 7.63% and -5.45%,,-5.52% and -6.93% and -6.97%,,
CC1CN(C(=O)OCc2ccccc2)OC1=O (configuration not stated),1.37% and 8.3% and 6.85%,,,,
CC1CN(C(=O)OCc2ccccc2)OC1O (configuration not stated),,2.95%,,4.15%,-0.06%
CC(C)(C)OC(=O)N1C(O)C2CCCC2N1S(=O)(=O)c1ccc([N+](=O)[O-])cc1 (configuration not stated),,1.02%,,-0.3%,-8.39%
O=C(OCc1ccccc1)N1CC(Cc2ccccc2)C(O)O1 (configuration not stated),,12.9%,,0%,9.21%
Cc1ccc(S(=O)(=O)N2CC(Cc3ccccc3)C(=O)N2S(=O)(=O)c2ccc(C)cc2)cc1 (configuration not stated),-3.35% and -1.6%,,-1.01% and -2.47%,,
CC1C(O)N(C(=O)OC(C)(C)C)N(S(=O)(=O)c2ccc([N+](=O)[O-])cc2)C1C (configuration not stated),,3.18%,,8.57%,-8.51%
O=C1ON(C(=O)OCc2ccccc2)CC1Cc1ccccc1 (configuration not stated),2.56% and 10.07%,4.94% and 2.48%,7.64% and 2.52%,,
CCCCCCCC1CN(S(=O)(=O)c2ccc(C)cc2)N(S(=O)(=O)c2ccc(C)cc2)C1O (configuration not stated),,8.32%,,2.03%,-3.29%

# — ChEMBL document CHEMBL4513145, “CO-ADD screening of Biotechnology Research Centre (C.R.B.t) (Algeria) compounds”
